Source: PubChem BioAssay AID2279 (Southern Research Specialized Biocontainment Screening …, 2010)
Measured potencies and affinities stand elsewhere. Unmarked numbers belong to inactive results. The rule behind the calls is not given here.

Test: CCR5-tropic HIV-1 fusion blockers – cell-based, CCR5-tropic Env, dose response (AID 2279)
Conditions: CCR5-tropic HIV-1 Env, reporter read-out; series mostly up to 50 µM; inhibition: at the top concentration

Row | Compound | inhibition [%]
1 | COc1cc(/C=C2\C(=N)N3N=C(S(C)(=O)=O)SC3=NC2=O)cc(OC)c1OCCOc1ccccc1C | 6.64
2 | N#Cc1c(-c2ccccc2)nc(SCC(=O)N2c3ccccc3Sc3ccccc32)[nH]c1=O | -1.64
3 | CSc1ccc(C(c2c(C(=O)O)[nH]c3ccccc23)c2c(C(=O)O)[nH]c3ccccc23)cc1 | -22.7
4 | O=C1N/C(=N\S(=O)(=O)c2ccccc2)S/C1=C\c1cc([N+](=O)[O-])ccc1O | -8.05
5 | C=CCOc1ccc(C(c2c(C(=O)O)[nH]c3ccccc23)c2c(C(=O)O)[nH]c3ccccc23)cc1 | -3.52
6 | Cc1cc(/C=c2\sc3nc4ccccc4n3c2=O)c(C)n1-c1ccc(C(=O)O)cc1 | 34.4
7 | CCCCCC#CCC#CCC#CCC#CCCCC(=O)O | 23.7
8 | Cc1ccc(Cl)cc1N1CCN(C(=O)Cc2c(C(=O)O)[nH]c3ccc(Cl)cc23)CC1 | -12.9
9 | O=C(O)CN1C(=O)/C(=C\c2cc(Br)ccc2OCc2ccc(Cl)cc2Cl)SC1=S | -14.4
10 | COc1cc(/C=C2/SC(=S)N(Cc3ccccc3)C2=O)ccc1OCC(=O)O | 23.6
11 | COc1cc(/C=C2\S/C(=N/S(=O)(=O)c3ccc(C)cc3)NC2=O)c([N+](=O)[O-])cc1OC | -8.6
12 | Cc1ccccc1N=C1NC(=O)/C(=C/c2cccn2-c2cccc(C(=O)O)c2)S1 | -7.38
13 | O=C(O)CSc1nc(-c2ccc(Cl)cc2)nc2c1oc1ccccc12 | 34.2
14 | COc1cc(OC)c2c(O)c3c(c(-c4c5c(c(O)c6c(OC)cc(OC)cc46)CO[C@@H](C)[C@H]5O)c2c1)[C@H](O)[C@H](C)OC3 | 6.59
15 | O=C(N/N=C/c1cc(Cl)cc([N+](=O)[O-])c1O)c1ccccc1NS(=O)(=O)c1cccs1 | -28
16 | COc1cc(/C=C2\C(=N)N3N=C(S(C)(=O)=O)SC3=NC2=O)ccc1OS(=O)(=O)c1ccccc1 | 9.44
17 | NS(=O)(=O)c1cc(C(=O)NC2CCSc3ccccc32)ccc1Cl (centres undefined) | -1.13
18 | COc1ccc(/C=C2/SC(=S)N(CC(=O)O)C2=O)cc1OCc1ccc(Cl)cc1 | 1.03
19 | CCc1nnc(NS(=O)(=O)c2ccc(N/C=C(\C=O)c3nc4cc(Cl)ccc4o3)cc2)s1 | -1.49
